Measured values as given in article PMC4336329 (PLoS ONE, 2015).
Out of some 310,000 compounds screened, about 14,000 (4.5%) showed an effect of 50% or more. Effects have a minus sign here. For the sample, strong results were picked, then their nearest neighbours and some compounds at random.

Molecular target: human ether-à-go-go-related gene (hERG) potassium channel (human, UniProt Q12809)
Test: primary screen, population patch clamp on CHO cells stably expressing hERG; higher = less effect of the substance
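Also: peak tail current of the secondary pulse compared with the same well before compound.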

Sequence of human ether-à-go-go-related gene (hERG) potassium channel (Q12809 whole entry, looked up): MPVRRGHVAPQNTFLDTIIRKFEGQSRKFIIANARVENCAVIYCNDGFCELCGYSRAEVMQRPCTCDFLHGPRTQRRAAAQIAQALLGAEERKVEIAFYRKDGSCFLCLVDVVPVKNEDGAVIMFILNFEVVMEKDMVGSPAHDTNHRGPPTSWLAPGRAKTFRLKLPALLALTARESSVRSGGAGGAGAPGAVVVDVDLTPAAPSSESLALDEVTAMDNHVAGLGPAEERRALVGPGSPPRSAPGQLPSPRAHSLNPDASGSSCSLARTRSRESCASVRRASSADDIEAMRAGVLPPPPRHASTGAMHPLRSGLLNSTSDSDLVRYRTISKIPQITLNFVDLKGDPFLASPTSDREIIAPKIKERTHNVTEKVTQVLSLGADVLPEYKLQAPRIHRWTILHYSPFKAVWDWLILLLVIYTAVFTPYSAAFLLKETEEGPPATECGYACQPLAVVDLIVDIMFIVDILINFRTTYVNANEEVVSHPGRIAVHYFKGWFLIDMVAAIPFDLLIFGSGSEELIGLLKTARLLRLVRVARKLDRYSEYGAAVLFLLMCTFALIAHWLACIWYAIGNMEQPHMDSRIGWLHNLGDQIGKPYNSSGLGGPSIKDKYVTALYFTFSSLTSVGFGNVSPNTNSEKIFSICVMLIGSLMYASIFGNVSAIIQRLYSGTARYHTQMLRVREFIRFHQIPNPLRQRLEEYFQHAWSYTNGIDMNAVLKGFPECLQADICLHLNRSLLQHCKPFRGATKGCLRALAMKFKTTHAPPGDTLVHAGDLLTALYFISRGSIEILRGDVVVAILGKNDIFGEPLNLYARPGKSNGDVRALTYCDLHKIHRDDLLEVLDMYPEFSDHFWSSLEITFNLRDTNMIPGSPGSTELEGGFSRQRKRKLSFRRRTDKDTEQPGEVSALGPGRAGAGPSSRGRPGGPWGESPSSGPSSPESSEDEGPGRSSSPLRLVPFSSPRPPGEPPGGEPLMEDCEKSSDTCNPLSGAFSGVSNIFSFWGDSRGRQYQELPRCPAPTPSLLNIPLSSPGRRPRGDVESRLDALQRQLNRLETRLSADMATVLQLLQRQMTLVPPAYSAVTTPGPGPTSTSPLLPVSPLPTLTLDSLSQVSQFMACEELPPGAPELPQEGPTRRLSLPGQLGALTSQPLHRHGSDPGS

Structure (SMILES) | hERG current change (%, negative = inhibition) at 10uM [%]
COc1ccc(CCNC(=O)c2coc3ccccc3c2=O)cc1OC | -4.09
CC1(C)CC(=O)c2cc(N=C/C(C(=O)c3ccccc3)=C(\O)c3ccccc3)c(=O)oc2C1 | 17.6
O=C(COc1ccc([N+](=O)[O-])cc1)N(C1CCCCC1)C1CCS(=O)(=O)C1 (stereo not drawn) | -37
CCN(/C(N)=N/c1nc(C)cc(C)n1)c1ccccc1 | -6.01
CCCn1c(SCC(=O)Nc2ccccc2OC)nnc1-c1ccco1 | -68.5
COc1ccc2nc(C)cc(Nc3cccc(C(=O)O)c3)c2c1 | 21.7
CCOC(=O)c1ccc(NC(=O)NCCN2CCCCC2)cc1 | -31.6
O=C(c1ccc(F)cc1)C1CCN(C(=S)Nc2ccccc2)CC1 | -28.8
O=C(CSc1nnc(-c2ccncc2)s1)Nc1ccccc1 | 3.19
CCN(C(=O)CN1C(=O)NC(c2ccccc2)(c2ccc(C)c(C)c2)C1=O)C1CCS(=O)(=O)C1 (stereo not drawn) | -53.4
CCC1CCCN1Cn1cnc2c([nH]c3ccc(Cl)cc32)c1=O (stereo not drawn) | -71.5
Cc1ccc2c(c1)C(c1ccccc1)N(C(=O)c1c(F)cccc1Cl)CC(=O)N2 (stereo not drawn) | -22.3
Cc1cc(C)nc(N(C#N)Cc2cccc3ccccc23)n1 | 3.61
CCOCCCNC(=O)C1CCN(Cc2ccc(OCc3ccccc3)c(OC)c2)CC1.O=C(O)C(=O)O | -43.3
COc1cccc(CNC(=O)CCNS(=O)(=O)c2cccs2)c1 | -5.11
Cc1ccsc1CN(C(=O)c1ccc([N+](=O)[O-])cc1)C1CCS(=O)(=O)C1 (stereo not drawn) | -60.8
Cl.FC(F)(F)c1ccc2c(c1)N(CCCN1CCN(CCCl)CC1)c1ccccc1S2 | -8.34
O=C(c1ccccc1)N1N=C(c2ccc(F)cc2)CC1(O)C(F)(F)F (stereo not drawn) | -5.31
CCCC(C)NC(=O)COC(=O)c1ccc(Cl)c(S(N)(=O)=O)c1 (stereo not drawn) | 8.02
Brc1ccc(-c2nnc3sc(CN4CCN(c5ccccc5)CC4)cn23)cc1 | -1.83
N#Cc1nc(COc2ccc(F)cc2)oc1N1CCN(Cc2ccccc2)CC1 | -75.3
CCOC(=O)c1c(NC(=O)COC(=O)Cc2c[nH]c3ccccc23)sc(C(=O)N(C)C)c1C | -62.5
O=C(c1ccccc1)c1ccc2c(c1)OCCCO2 | -5.56
O=C(/C=C/c1ccc(Cl)cc1)NCCN1CCOCC1 | -24
N#CCCn1cc(C=C2C(=O)NC(=O)NC2=O)c(-c2ccccc2)n1 | 25.2
CCOCCn1c(CN2CCN(c3ccc(OC)cc3)CC2)nc2c1c(=O)n(C)c(=O)n2C | -41.2

Structure (SMILES) | hERG current change (%, negative = inhibition) at 10uM [%]
COC(=O)c1ccccc1NC(=O)CN1CCC(NC(=O)c2ccccc2C)CC1 | -39.9
C1=C(c2ccccc2)CCN(c2nc3ccccc3n3cnnc23)C1 | -8.21
COC(=O)c1[nH]c2ccccc2c1Sc1ccccc1 | 11.9
CC1(c2ccccc2)CC(C)(C)N2C(=O)C(=O)c3cccc1c32 (stereo not drawn) | 19.6
CCOc1ccc2nc(N(CCN(C)C)C(=O)c3ccc4ccccc4c3)sc2c1.Cl | 4.67
CCN(CC)CCOc1nnc(-c2ccc(OC)cc2)c2ccccc12 | -65
COc1ccccc1OCc1ccc(C(=O)NC(C)(C)C)o1 | 2.29
COc1ccc(C)cc1S(=O)(=O)N(CC(=O)N1CCCC1)c1ccc(C)cc1 | -53
CCn1c(CN2CCCCCC2=O)nnc1SCc1cnc(-c2ccccc2)s1 | -19.3
Cc1ccc(CSCC(=O)NCCc2ccccc2)cc1 | -3.13
CCC(=O)n1nc(-c2ccco2)nc1N | 10.8
COC(=O)c1scc(C)c1-n1ccc(C(=O)C(=O)N(C)C)c1 | 5.31
O=C(Nc1ccc(C(F)(F)F)cc1)c1cc(-c2cccnc2)nc2ccc(Br)cc12 | -16.2
CCCCOC(=O)CSc1nnc(-c2cc(OC)c(OC)c(OC)c2)o1 | -11.9
CCC1CCCCN1C(=O)CSc1nnc(CNC(=O)c2c(F)cccc2Cl)o1 (stereo not drawn) | 10.7
Cc1cc(=O)[nH]c(SCC(=O)Nc2ccc(S(=O)(=O)N3CCCCC3)cc2)n1 | -6.37
CC(=O)N/N=C(\C)c1ccc2c(c1)OCCO2 | 11
N=C1/C(=C\c2coc3ccccc3c2=O)C(=O)N=C2SC=CN12 | 15.3
Cc1ccc(NS(=O)(=O)c2ccc(-c3coc(C)n3)cc2)c(C)c1 | 15.6
CCOC(=O)C1=CN(c2cccc(F)c2)C=C(C(=O)OCC)C1c1cc(OC)c(O)c([N+](=O)[O-])c1 | -3.91
Cc1noc(C)c1S(=O)(=O)N1CCCC(C(=O)Nc2nccs2)C1 (stereo not drawn) | -13.6
O=C(Nc1cccc(F)c1)C1CCN(C(=O)c2ccc(Cl)cc2)CC1 | -49.4
CCCCn1c(O)c(C(C)=NC(Cc2c[nH]c3ccccc23)C(=O)OC)c(=O)[nH]c1=O (stereo not drawn) | -52.1
Cc1[nH]c2ccccc2c1C(=O)CN1CCCC1 | 5.09
O=C(O)c1ccc(N(c2ccccc2)c2ccccc2)cc1 | 2.69
